Experimental data reported in PubChem BioAssay AID1159580 (chemical genetic matrix, 2015).
Hit rate of the full screen: of about 5,500 compounds, about 2,000 (36%) were called active. Not shown: some 18% with an inconclusive outcome. Cut-off read from the data, not from the text of the source: active = normalized growth mostly below about 0.91 (no sharp cut-off); inconclusive = no clear call, values can overlap the other calls; inactive = mostly above about 0.92. The list shows a part of the results.

Experiment: chemical genetic growth profiling, strain panel (AID 1159580);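 note: tested at 20 µM; growth read once vehicle control cultures reached saturation at 30 °C; 1 = growth at the plate median or of vehicle wells; lower values mean less growth of the strain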
Details: S. cerevisiae deletion strains, growth OD

Measured: normalized growth

NC(=O)c1ncn(C2O[C@H](CO)[C@@H](O)[C@H]2O)c1N (stereo not given in full)
inactive: locus YAL021C, strain ccr4, active compounds read low 1.04 | locus YAL026C, strain drs2, active compounds read low 1.03 | locus YAL030W, strain snc1, active compounds read low 1.03 | locus YBL061C, strain skt5, active compounds read low 1.04 | locus YBR009C, strain hhf1, active compounds read low 1.07 | locus YBR023C, strain chs3, active compounds read low 1.02 | locus YBR171W, strain sec66, active compounds read low 1.05 | locus YBR231C, strain swc5, active compounds read low 1.04 | locus YBR279W, strain paf1, active compounds read low 1.02 | locus YCL011C, strain gbp2, active compounds read low 1.04 | locus YCL016C, strain dcc1, active compounds read low 1.03 | locus YCL061C, strain MRC1, active compounds read low 1.04 | locus YCL069W, strain vba3, active compounds read low 1.03 | locus YCR088W, strain abp1, active compounds read low 1.03 | locus YDL005C, strain med2, active compounds read low 1.04 | locus YDL040C, strain nat1, active compounds read low 1.03 | locus YDR001C, strain nth1, active compounds read low 1.03 | locus YDR069C, strain doa4, active compounds read low 1.03 | locus YDR137W, strain rgp1, active compounds read low 1.04 | locus YDR159W, strain sac3, active compounds read low 1.05 | locus YDR195W, strain ref2 1.02 | locus YDR297W, strain sur2, active compounds read low 1.03 | locus YDR334W, strain swr1, active compounds read low 1.04 | locus YDR335W, strain msn5, active compounds read low 1.03 | locus YDR392W, strain spt3, active compounds read low 1 | locus YEL003W, strain gim4, active compounds read low 1.03 | locus YEL037C, strain rad23, active compounds read low 1.03 | locus YEL061C, strain CIN8 (second series), active compounds read low 1.03 | locus YER015W, strain faa2, active compounds read low 1.04 | locus YER016W, strain bim1, active compounds read low 1.03 | locus YER111C, strain swi4, active compounds read low 1.04 | locus YER155C, strain BEM2 (second series), active compounds read low 1.06 | locus YFR010W, strain ubp6, active compounds read low 1.04 | locus YGL167C, strain pmr1, active compounds read low 1.04 | locus YGL173C, strain kem1, active compounds read low 1.04 | locus YGL227W, strain vid30, active compounds read low 1.04 | locus YGL240W, strain doc1, active compounds read low 1.06 | locus YGL253W, strain hxk2, active compounds read low 1.04 | locus YHR013C, strain ard1, active compounds read low 1.03 | locus YHR027C, strain rpn1, active compounds read low 1.03 | locus YHR030C, strain SLT2, active compounds read low 0.991 | locus YHR079C, strain IRE1, active compounds read low 1.01 | locus YHR142W, strain chs7, active compounds read low 1.02 | locus YJL092W, strain hpr5, active compounds read low 1.02 | locus YJL095W, strain BCK1 (second series), active compounds read low 1.03 | locus YJL095W, strain BCK1, active compounds read low 1.01 | locus YJL115W, strain asf1, active compounds read low 1.03 | locus YJL129C, strain trk1, active compounds read low 1.04 | locus YJL154C, strain vps35, active compounds read low 1.02 | locus YJL164C, strain tpk1, active compounds read low 1.02 | locus YJL166W, strain qcr8, active compounds read low 1.05 | locus YJL187C, strain SWE1, active compounds read low 1.03 | locus YJR066W, strain TOR1, active compounds read low 0.949 | locus YKL160W, strain elf1, active compounds read low 1.02 | locus YKR026C, strain gcn3, active compounds read low 1.03 | locus YKR091W, strain srl3, active compounds read low 1.03 | locus YLL001W, strain dnm1, active compounds read low 1.04 | locus YLL026W, active compounds read low 1.03 | locus YLL041C, strain sdh2, active compounds read low 1.04 | locus YLR027C, strain aat2, active compounds read low 1.03 | locus YLR113W, strain HOG1, active compounds read low 0.993 | locus YLR221C, strain rsa3, active compounds read low 1.03 | locus YLR258W, strain gsy2, active compounds read low 1.04 | locus YLR262C, strain YPT6 (second series), active compounds read low 1.05 | locus YLR320W, strain mms22, active compounds read low 1.05 | locus YLR342W, strain FKS1, active compounds read low 1.05 | locus YLR357W, strain rsc2, active compounds read low 1.08 | locus YLR370C, strain arc18, active compounds read low 1.05 | locus YLR384C, strain iki3, active compounds read low 1.04 | locus YML120C, strain ndi1, active compounds read low 1.01 | locus YMR058W, strain fet3, active compounds read low 1.03 | locus YMR125W, strain sto1, active compounds read low 1.04 | locus YMR129W, active compounds read low 1.03 | locus YMR205C, strain PFK2, active compounds read low 1.07 | locus YMR231W, strain pep5, active compounds read low 1.03 | locus YNL071W, strain lat1, active compounds read low 1.04 | locus YNL183C, strain NPR1, active compounds read low 0.965 | locus YNL209W, strain ssb2, active compounds read low 1.04 | locus YNL248C, strain rpa49, active compounds read low 1.03 | locus YNL322C, strain KRE1 (second series), active compounds read low 1.03 | locus YNR049C, strain mso1, active compounds read low 1.04 | locus YOR001W, strain rrp6, active compounds read low 1.02 | locus YOR070C, strain gyp1, active compounds read low 1.03 | locus YOR080W, strain dia2, active compounds read low 1.05 | locus YOR083W, strain WHI5, active compounds read low 1.02 | locus YOR106W, strain vam3, active compounds read low 1.03 | locus YOR231W, strain MKK1, active compounds read low 1.01 | locus YOR265W, strain rbl2, active compounds read low 1.04 | locus YOR270C, strain vph1, active compounds read low 1.05 | locus YOR290C, strain snf2, active compounds read low 0.974 | locus YPL051W, strain arl3, active compounds read low 1.01 | locus YPL078C, strain atp4, active compounds read low 1.03 | locus YPL106C, strain sse1, active compounds read low 1.08 | locus YPL240C, strain hsp82, active compounds read low 1.03 | locus YPL256C, strain CLN2, active compounds read low 0.982
